FGF22 binding: binders of human FGF22 protein, primary screen, FGF22 synaptogenesis inhibitor project, biophysical, thermal shift, single point. actives 1.5% (n = 340,000). recombinant FGF22 thermal shift, SYPRO orange fluorescence; percent of sucrose octasulfate shift, DMSO zero. activity (Tm shift, normalised), % at 9.99 µM. Fibroblast growth factor 22 (Homo sapiens), Q9HCT0;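 active = mean Tm shift, scaled 0 neutral to 100 positive control, at about 1.3% or above, every replicate too, limit read from the data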
Target sequence (Q9HCT0 whole entry, looked up): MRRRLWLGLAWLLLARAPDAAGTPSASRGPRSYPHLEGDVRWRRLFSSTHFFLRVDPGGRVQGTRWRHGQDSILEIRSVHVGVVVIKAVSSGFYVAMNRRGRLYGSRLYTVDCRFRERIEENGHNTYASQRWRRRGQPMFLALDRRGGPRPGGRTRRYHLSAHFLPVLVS
Vif imaging: HIV Vif self-association inhibitors, primary screen, imaging, HEK293T, single point | HEK293T cells, Vif self-association by quenched fluorescence, 24 h | inhibition, % at 7.49 µM | actives 0.35% (n = 340,000) | AID 602346, 2012; in the data active = inhibition above about 50%, passing the limit was not always enough
F508del corr: F508del CFTR correction, initial screen, CFBE line, single point; CFBE cells, YFP halide quenching; stimulated with forskolin plus potentiator P3; % fluorescence drop versus neutral controls; activity (quench increase), % at 7.58 µM; actives 0.36% (n = 350,000); AID 720511, 2013;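 active = mean added fluorescence quench of at least 8% versus neutral control, with both replicates also reaching 8%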;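 note: cells transiently co-express mutant CFTR-F508del with the halide-sensitive YFP; corrector assay measuring rescue of mutant channel to the surface after 24 h compound exposure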
Starred values were filed as active, the others as inactive. Hits are enriched below; roughly 1.7% of the tested compounds scored in any of these assays.

Cc1cccc(NC(=O)COn2nnc3ccc(S(C)(=O)=O)cc32)c1 was read as FGF22 binding 43*, Vif imaging 18 and F508del corr -3.
`C[C@@H]1CN([C@H](C)CO)S(=O)(=O)c2ccc(-c3cccnc3)cc2O[C@H]1CN(C)Cc1cccnc1` gave F508del corr 2.
COCC(=O)N1[C@@H](C#N)[C@H](c2ccccc2-c2ccccc2F)[C@@H]1CO was read as FGF22 binding 0 and F508del corr -4.
Screening CCC(C(=O)OCC(=O)Nc1c(C)n(C)n(-c2ccccc2)c1=O)c1ccccc1 (stereo not drawn) returned Vif imaging -4.
Screening COc1cc(C(=O)Nc2nc3ccc(C)cc3s2)ccc1OCc1c(C)noc1C returned Vif imaging -11.
Screening O=C(NCCOc1ccccc1F)c1cc([N+](=O)[O-])ccc1N1CCOCC1 returned FGF22 binding 0, Vif imaging -4 and F508del corr 8.3*.
`CC(=O)N(C)C[C@H]1Oc2cc(C#CC3CCCC3)ccc2S(=O)(=O)N([C@H](C)CO)C[C@H]1C` gave FGF22 binding 0 and F508del corr -1.
`Cc1ccc(O)c(NC(=S)NC(=O)/C=C/c2ccco2)c1` gave FGF22 binding 43*, Vif imaging 10 and F508del corr 6.
C/C(=N\NC(=O)c1cccc(N/N=C(\C)c2ccco2)c1)c1ccco1 was read as FGF22 binding 0, Vif imaging -4 and F508del corr -3.
For CCOc1cc(C(=O)OC(C)C(=O)Nc2ncc(Cl)cc2Cl)ccc1OCC(=O)N1CCOCC1 (stereo not drawn) the results were FGF22 binding 44*, Vif imaging -1 and F508del corr -1.
CCNC(=O)C[C@@H]1CC[C@H]2[C@@H](COc3ccc(NC(=O)Nc4cccc(C)c4)cc3C(=O)N2C)O1 was read as FGF22 binding 0 and F508del corr 2.
CC(=O)c1ccc(NC(=O)COC(=O)c2c3c(nc4ccccc24)/C(=C\c2cccs2)CCC3)cc1 was read as FGF22 binding 0, Vif imaging -3 and F508del corr 9.1*.
Screening COc1ccc(C(=O)Nc2cc(C)on2)cc1OC returned FGF22 binding 0, Vif imaging -4 and F508del corr 2.
Screening CC(=O)Nc1ccc(NC(=O)c2oc3cc(C)c(C)cc3c2C)cc1 returned FGF22 binding 0, Vif imaging 15 and F508del corr -3.
`C[C@@H]1CN([C@H](C)CO)S(=O)(=O)c2ccc(C3=CCCCC3)cc2O[C@@H]1CN(C)C(=O)Nc1ccc2c(c1)OCO2` gave FGF22 binding 1 and F508del corr -2.
Screening Cc1cc(C)c(S(=O)(=O)N2CCN(C(=O)c3cccs3)CC2)c(C)c1 returned FGF22 binding 43*, Vif imaging -15 and F508del corr -2.
Screening N#C[C@H]1[C@H](c2ccccc2)[C@H](CO)N1C(=O)c1ccc2c(c1)OCO2 returned FGF22 binding 0 and F508del corr -1.
CCCNC(=O)N[C@@H]1C=C[C@@H](CC(=O)NC2CCCCC2)O[C@H]1CO was read as FGF22 binding 0 and F508del corr 0.
`C[C@@H]1CN([C@H](C)CO)S(=O)(=O)c2ccc(C3=CCCCC3)cc2O[C@@H]1CN(C)Cc1cccc(C(=O)O)c1` gave FGF22 binding 0 and F508del corr 2.
For c1ccc2c(c1)[nH]c1ccccc12 the results were FGF22 binding 0, Vif imaging -4 and F508del corr -4.
Screening Cc1cccc(-n2c(SCC(=O)N3CC(=O)Nc4ccccc43)nc3ccccc3c2=O)c1C returned FGF22 binding 0, Vif imaging 7 and F508del corr 0.
Cc1ccccc1NC(=S)N1CCN(Cc2ccc3c(c2)OCO3)CC1 was read as Vif imaging 2.
For Cc1[nH]c2ccccc2c1C1(O)C(=O)N(C(C)C)c2ccccc21 (stereo not drawn) the results were Vif imaging 57*.
Screening Cc1cccc(Nc2cc(=O)[nH]c(=O)[nH]2)c1 returned FGF22 binding 0, Vif imaging 12 and F508del corr 2.
Screening Cc1cccc2cc(COC(=O)c3ccccc3)c(=O)[nH]c12 returned Vif imaging 8.
`COc1cccc(-c2cnc3c(c2)C(=O)N([C@H](C)CO)C[C@H](C)[C@H](CN(C)S(=O)(=O)c2cn(C)cn2)O3)c1` gave FGF22 binding 0 and F508del corr 0.

Bioassay records as filed in PubChem.
